Screen size: about 310,000 compounds; about 14,000 (4.5%) showed an effect of 50% or more. The effect is printed as a negative number. Shown is part of a subset that was picked to be rich in strong results.

Experimental findings from article PMC4336329 (PLoS ONE, 2015) are described below.
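Also: peak tail current of the secondary pulse compared with the same well before compound.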

The target in this test is human ether-à-go-go-related gene (hERG) potassium channel (human, UniProt Q12809). The test can be described thus: primary screen, population patch clamp on CHO cells stably expressing hERG; higher = less effect of the substance.
human ether-à-go-go-related gene (hERG) potassium channel, sequence (Q12809 whole entry, looked up): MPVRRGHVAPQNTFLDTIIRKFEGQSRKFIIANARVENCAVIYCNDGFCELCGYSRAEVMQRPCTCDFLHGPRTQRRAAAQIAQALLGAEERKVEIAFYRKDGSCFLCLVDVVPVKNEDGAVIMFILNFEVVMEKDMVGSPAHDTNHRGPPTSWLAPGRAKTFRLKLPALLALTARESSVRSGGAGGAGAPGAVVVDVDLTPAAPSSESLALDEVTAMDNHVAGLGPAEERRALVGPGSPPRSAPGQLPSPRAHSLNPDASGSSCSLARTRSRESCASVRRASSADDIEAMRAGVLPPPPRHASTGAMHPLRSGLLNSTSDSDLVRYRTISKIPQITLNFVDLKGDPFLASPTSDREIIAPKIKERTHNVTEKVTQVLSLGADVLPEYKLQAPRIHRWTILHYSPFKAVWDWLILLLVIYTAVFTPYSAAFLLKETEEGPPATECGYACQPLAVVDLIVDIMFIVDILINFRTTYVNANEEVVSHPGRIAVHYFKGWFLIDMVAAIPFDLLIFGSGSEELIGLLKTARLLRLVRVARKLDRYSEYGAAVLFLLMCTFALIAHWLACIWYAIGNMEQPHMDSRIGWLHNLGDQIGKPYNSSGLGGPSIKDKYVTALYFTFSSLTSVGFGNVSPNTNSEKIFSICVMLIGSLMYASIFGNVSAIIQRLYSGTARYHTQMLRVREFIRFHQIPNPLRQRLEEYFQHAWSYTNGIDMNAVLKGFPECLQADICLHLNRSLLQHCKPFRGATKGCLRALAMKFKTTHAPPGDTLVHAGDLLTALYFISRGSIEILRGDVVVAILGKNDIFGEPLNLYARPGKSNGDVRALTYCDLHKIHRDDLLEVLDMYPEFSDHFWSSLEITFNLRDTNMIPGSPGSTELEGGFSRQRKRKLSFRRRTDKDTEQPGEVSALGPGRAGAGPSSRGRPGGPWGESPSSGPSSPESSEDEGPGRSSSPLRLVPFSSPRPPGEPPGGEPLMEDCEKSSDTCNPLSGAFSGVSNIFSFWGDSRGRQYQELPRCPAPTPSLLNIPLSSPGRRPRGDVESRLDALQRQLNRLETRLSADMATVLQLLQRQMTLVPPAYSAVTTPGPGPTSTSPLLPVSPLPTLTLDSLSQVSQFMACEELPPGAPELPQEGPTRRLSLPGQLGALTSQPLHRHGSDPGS
`O=C(COc1ccc2ccc(=O)oc2c1)N1CCN(C(=O)C2COc3ccccc3O2)CC1` (centres unmarked): the “hERG current change (%, negative = inhibition) at 10uM” value is reported as -46.2%. As to `COCCn1nnnc1C(c1ccccc1)N1CCN(Cc2ccc3c(c2)OCO3)CC1.Cl` (centres unmarked), the “hERG current change (%, negative = inhibition) at 10uM” value was found to be -21.6%. The value for `COc1cc(CN2CCN(C(C)C)C(CCO)C2)ccc1OCc1ccccc1` (centres unmarked) was -55.2%. Consider `CCN1CCN(c2ccc(S(=O)(=O)N3CCOCC3)cc2NC(=O)c2ccccc2OC(F)F)CC1`, for which the “hERG current change (%, negative = inhibition) at 10uM” value is given as -42.5%. Next, `CCOC(=O)C1(Cc2cccc(OC)c2)CCN(C/C=C/c2ccccc2)CC1`: -75.9%; `CN1CCN(C(=S)Nc2ccc([N+](=O)[O-])cc2)CC1`: -23.1%. The value for `CCOc1cc(N2CCOCC2)c(OCC)cc1NC(=O)CN1C(=O)NC2(CCCCC2)C1=O` was -69.7%.

For the molecule `N#CC(C(=O)NC1CC1)c1nc2ccccc2nc1N1CCCC1` (centres unmarked), the “hERG current change (%, negative = inhibition) at 10uM” value is given as -7.63%.

Take `CCCSc1nnc(NC(=O)c2ccco2)s1`: the “hERG current change (%, negative = inhibition) at 10uM” value is 2.42%. Next, `C1CCN(Cc2nnnn2C2CCCC2)CC1`: 11.4%; `O=C(c1ccco1)N1N=C(c2cccs2)CC1c1cc([N+](=O)[O-])ccc1O` (centres unmarked): 7.51%; `O=C(N/N=C/c1ccc[nH]1)c1ccc(O)cc1`: 19.6%. Next, `Cc1ccc(/C=C2\SC(=S)N(CCC(=O)NNC(=O)c3cccnc3)C2=O)cc1`: 1.06%; `Cc1cccc(C)c1OCC(=O)N1CC2(C)CC1CC(C)(C)C2` (centres unmarked): -7.94%; `COc1ccc(C)cc1-n1nnnc1SCc1csc(C)n1`: -16.2%. The value for `Cn1c(=O)c2c(nc(N3CCN(c4ccc([N+](=O)[O-])cc4)CC3)n2C)n(C)c1=O` was -76.2%; that for `COc1ccc(-c2nnc(SCc3nnc(-c4ccccc4)o3)n2C)cc1OC` was -54.3%; that for `CCN1CCN(C(=O)c2sc3nc(C)nc(N4CCC(C)CC4)c3c2C)CC1` was -8.16%. With `COC(=O)CN1C(c2ccc(Cl)cc2)=Nc2ccc(Cl)cc2C1c1ccccc1` (centres unmarked), the “hERG current change (%, negative = inhibition) at 10uM” value is given as -17.7%. Turning to `Br.CC1(C(=O)CSc2ncn[nH]2)CCC(=O)O1` (centres unmarked), the “hERG current change (%, negative = inhibition) at 10uM” value is 2.21%. As for `NC(=O)c1ccccc1NC(=O)Nc1ccccc1Cl`, the “hERG current change (%, negative = inhibition) at 10uM” value stood at 11.8%. The value for `COc1ccc(Cl)cc1NC(=S)NC(=O)c1ccco1` was -31.5%; that for `CCC(=NC1CCN(Cc2ccccc2)CC1)c1c(O)[nH]c(=O)[nH]c1=O` was -52.4%.

For the molecule `COc1ccc(COC(=O)C2CCN(S(=O)(=O)c3ccc(C)cc3)CC2)cc1`, the “hERG current change (%, negative = inhibition) at 10uM” value was -7.61%. The value for `FC(F)Oc1ccc(NC(=S)NCc2ccccc2)cc1` was -36.9%; that for `COC(=O)c1ccc(COc2ccccc2/C=C/C(=O)c2ccc(OCC(=O)O)cc2)cc1` was 3.76%. The value for `Cc1ccn2c(CNC(C)c3cn(C)nc3C)c(C(=O)N3CCCCCC3)nc2c1` (centres unmarked) was 0.193%; that for `CC(=O)Nc1cccc(C(=O)OC(C)C(=O)N2CCc3ccccc32)c1` (centres unmarked) was -33.2%. As for `C/C(=N\Nc1ncc(Cl)cc1Cl)c1ccc(C#N)cc1`, the “hERG current change (%, negative = inhibition) at 10uM” value is -4.88%. For the molecule `O=C(NCCc1ccc(F)cc1)c1cccs1`, the “hERG current change (%, negative = inhibition) at 10uM” value is listed as 10.4%. Next, `O=C(CN1C(=O)/C(=C/c2c(F)cccc2Cl)Oc2ccccc21)NCc1ccco1`: 10.9%. In the case of `CCN(C(=O)CSc1nc2cc(Cl)ccc2c(=O)n1Cc1ccco1)C1CCS(=O)(=O)C1` (centres unmarked), the “hERG current change (%, negative = inhibition) at 10uM” value is -74.7%. Next, `O=c1cc(-c2ccccc2)[nH]c2ccccc12`: -11.4%; `O=C(CCc1nc(-c2ccc(Cl)cc2)no1)NCc1ccccc1CN1CCOCC1`: -65.5%. Next, `CCOc1ccc(C(=O)COC(=O)Cn2cnc3c2c(=O)n(C)c(=O)n3C)cc1`: -13.5%. The value for `CCCc1cc(=O)oc2cc(C)cc(OCC(=O)NCc3ccccn3)c12` was -33.7%; that for `CCC1CCCCN1CCCNC(=O)c1ccc2nc(N3CCCCC3)sc2c1` (centres unmarked) was -34%. For `COc1cccc(CN2CCN(Cc3cc4ccccc4[nH]3)CC2CCO)c1` (centres unmarked), the “hERG current change (%, negative = inhibition) at 10uM” value is -59.7%. Turning to `COc1ccc(-n2c(=O)c(CCC(=O)N(C)Cc3cccs3)nc3ccccc32)cc1`, the “hERG current change (%, negative = inhibition) at 10uM” value came out at -38.7%. Turning to `C/C(=N\NC(=O)c1ccc([N+](=O)[O-])cc1)c1cccc([N+](=O)[O-])c1`, the “hERG current change (%, negative = inhibition) at 10uM” value is 5.82%. Consider `COc1ccc(C[C@H]2CN3C(=NC[C@@H]3C(C)C)N2CCNC(=O)CCC2CCCCC2)cc1`, for which the “hERG current change (%, negative = inhibition) at 10uM” value is listed as -80.4%. `CCCCN(C)C(=O)c1oc2ccc(S(=O)(=O)N3CCCCCC3)cc2c1C`: the “hERG current change (%, negative = inhibition) at 10uM” value was determined as -15.9%.

On to `[O-]/[N+](=C\c1ccccc1)c1ccc(Br)cc1`, for which the “hERG current change (%, negative = inhibition) at 10uM” value is -0.595%.

As to `COc1ccc(S(=O)(=O)N(CCCN2CCOCC2)Cc2ccc(OC)c(OC)c2)cc1`, the “hERG current change (%, negative = inhibition) at 10uM” value is on record as -39.9%. Turning to `NC(=O)C1CCN(CC(O)COc2ccc(-c3ccccc3)cc2)CC1` (centres unmarked), the “hERG current change (%, negative = inhibition) at 10uM” value was determined as -34.4%. Regarding `Cc1ccc(S(=O)(=O)NC(C)(C)CSc2ncccn2)cc1`, the “hERG current change (%, negative = inhibition) at 10uM” value is -4.42%. Next, `CCCN(Cc1cc2ccc(C)cc2[nH]c1=O)S(=O)(=O)c1ccccc1`: 6.34%; `CSc1ccc(/C=N/NC(=O)c2sccc2C)cc1`: 15.4%; `CC(=O)Nc1ccc(NC(=O)CSc2ccc(-c3ccco3)nn2)cc1`: -2.54%. On to `COc1ccc(-c2[nH]ncc2CN2CCCC(C(=O)c3ccc(OC)cc3OC)C2)cc1` (centres unmarked), for which the “hERG current change (%, negative = inhibition) at 10uM” value is given as -65%. `CCCCOc1ccccc1P(=O)(O)CP(=O)(c1ccccc1)c1ccccc1`: the “hERG current change (%, negative = inhibition) at 10uM” value was -3.64%. The value for `N#CCCn1[nH]c(-c2ccccc2)cc1=O` was 5.16%; that for `O=C1C(Oc2ccc(Cl)cc2)C(c2ccc3c(c2)OCO3)N1CC1CCCO1` (centres unmarked) was -28.3%.
